# Assay results from PubChem BioAssay.
# Active and inactive are the calls of the source.
# How the values were obtained:
# [1] = target: Albumin (Bos taurus) (UniProt P02769); experiment: compounds binding labelled BSA control protein – biochemical, small-molecule microarray, Alexa647 label, 635/667 nm fluorescence, artefact control for SMM control protein annotation, profiling panel (AID 1118); conditions: BSA-A647 binding, fluorescence 635 nm, higher = more signal;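 further: score merges 667 nm emission intensity and signal-to-noise per printed compound spot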
# [2] = probe aXIP binding to arrayed compounds – biochemical, NeuroSMM set, 635/667 nm fluorescence, primary screen (AID 1119); conditions: small-molecule microarray, higher = more signal, called active from +8 up or from −8 down;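 further: probe is the protein aXip251-270 applied at 1 µg/mL to compound-printed slides; binding of probe to printed compounds measured as 667 nm fluorescence plus signal to noise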
# [3] = probe aNOTCH3 binding on compound microarray – biochemical, small-molecule microarray, 635/667 nm fluorescence, primary screen (AID 1120); conditions: higher = more signal;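 further: probe is a biotin-tagged antibody raised against NOTCH3 rather than NOTCH3 protein; score merges spot fluorescence near 667 nm with spot signal to noise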
# [4] = probe aNOTCH2 binding on compound microarray – biochemical, small-molecule microarray, 635/667 nm fluorescence, primary screen (AID 1121); conditions: higher = more signal;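 further: score merges feature fluorescence read at 667 nm with its signal to noise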
# [5] = target: Carbonic anhydrase 2 (Homo sapiens) (UniProt P00918); experiment: compounds binding carbonic anhydrase 2 – biochemical, small-molecule microarray, Alexa647-labelled CAII, profiling panel (AID 1122); conditions: CAII-A647 binding fluorescence, higher = more signal
# [6] = COS7 lysate on small-molecule microarray, probe aHis, 635 nm (AID 1123); conditions: COS7 cell lysate, fluorescence, higher = more signal;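 further: z-score combines 667nm fluorescence intensity with signal-to-noise per printed compound spot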
# [7] = probe aLAP1 signal on lysate-treated microarray – cell lysate, small-molecule microarray, COS7 lysate, primary screen (AID 1124); conditions: probe aLAP1, fluorescence, higher = more signal;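 further: lysate comes from COS7 cells expressing LAP1 and is applied at 0.3 µg/mL; score merges spot fluorescence near 667 nm with signal-to-noise over triplicate slides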
# [8] = test system: Sam68 (KHDRBS1); experiment: compounds binding KHDRBS1 protein – biochemical, small-molecule microarray, 635 nm fluorescence, primary screen (AID 1125); conditions: higher = more signal;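 further: score merges 667 nm channel intensity with signal to noise over triplicate slides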
# [9] = test system: Chordin-like protein 2 (CHRDL2); experiment: compounds binding chordin-like 2 – biochemical, small-molecule microarray, 635 nm fluorescence, primary screen (AID 1126); conditions: fluorescence 635 nm, higher = more signal;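 further: printed compound slides probed with Chrdl2 protein at 4 µg/mL for 1 h at 4 C; score merges 667 nm emission intensity with signal to noise over three replicate slides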
# [10] = target: Concanavalin-A (Canavalia ensiformis) (UniProt P02866); experiment: compounds binding concanavalin A lectin – biochemical, small-molecule microarray, Alexa647 label, 635 nm, artefact control for SMM control protein annotation, primary screen (AID 1127); conditions: ConA-A647 binding fluorescence, higher = more signal;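 further: z combines 667 nm emission intensity with signal-to-noise across three replicate slides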
# Concanavalin-A (Canavalia ensiformis), sequence (P02866 whole entry, looked up): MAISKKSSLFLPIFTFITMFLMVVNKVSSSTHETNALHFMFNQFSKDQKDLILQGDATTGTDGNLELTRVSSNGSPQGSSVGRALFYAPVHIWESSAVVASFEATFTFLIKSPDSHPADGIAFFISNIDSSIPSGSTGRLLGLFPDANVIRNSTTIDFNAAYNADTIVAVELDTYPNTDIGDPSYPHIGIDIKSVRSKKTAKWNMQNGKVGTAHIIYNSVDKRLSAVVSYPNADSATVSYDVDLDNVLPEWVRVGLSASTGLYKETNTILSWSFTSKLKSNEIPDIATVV
# Albumin (Bos taurus), sequence (P02769 whole entry, looked up): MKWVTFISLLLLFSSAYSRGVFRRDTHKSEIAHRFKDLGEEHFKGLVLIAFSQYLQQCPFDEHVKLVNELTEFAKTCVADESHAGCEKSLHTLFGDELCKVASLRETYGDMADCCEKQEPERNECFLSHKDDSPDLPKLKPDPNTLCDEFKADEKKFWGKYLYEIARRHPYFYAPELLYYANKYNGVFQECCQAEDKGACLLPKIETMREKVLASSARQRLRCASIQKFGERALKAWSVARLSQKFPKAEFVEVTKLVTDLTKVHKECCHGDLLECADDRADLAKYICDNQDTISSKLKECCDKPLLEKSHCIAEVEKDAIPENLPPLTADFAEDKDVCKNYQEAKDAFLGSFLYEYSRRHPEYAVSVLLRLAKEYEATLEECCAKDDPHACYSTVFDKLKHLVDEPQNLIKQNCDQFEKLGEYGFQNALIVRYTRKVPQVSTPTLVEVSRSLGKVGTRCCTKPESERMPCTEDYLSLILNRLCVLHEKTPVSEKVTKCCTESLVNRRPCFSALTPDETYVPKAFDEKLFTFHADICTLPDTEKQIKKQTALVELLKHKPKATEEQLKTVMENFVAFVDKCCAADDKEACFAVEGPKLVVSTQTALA
compound,measurement,setting,value
C=CCOC(=O)[C@H]1[C@@H]2C(=O)O[C@@H](c3ccccc3)[C@@H](c3ccccc3)N2[C@@H](c2ccc(OCCOC(=O)[C@H]3C[C@H]4C(=O)N5CCC[C@H]5C(=O)N4[C@H]3c3ccc(O)cc3)cc2)[C@]12C(=O)Nc1ccccc12,composite z-score,[1],-1.36
same,composite Z-score,[2],0.171 (inactive)
same,composite z-score,[3],0.141
same,composite z-score,[4],-0.0928
same,composite z-score,[5],0.576
same,composite z-score,[6],2.25
same,composite z-score,[7],0.793
same,composite z-score,[8],1.32
same,composite z-score,[9],1.25
same,composite z-score,[10],1.11
CCCC[C@@H]1C[C@H]1[C@@H](NC(=O)c1ccco1)c1ccc(Cl)cc1,composite z-score,[1],0.796
same,composite Z-score,[2],-0.0717 (inactive)
same,composite z-score,[3],0.193
same,composite z-score,[4],-0.0164
same,composite z-score,[5],0.637
same,composite z-score,[6],1.99
same,composite z-score,[7],0.65
same,composite z-score,[8],1.33
same,composite z-score,[9],-0.414
same,composite z-score,[10],1.07
O=C(NCc1ccccc1)[C@@]1(CCS(=O)(=O)c2ccccc2)N=C(c2ccc(OCCCO)cc2)O[C@H]1c1ccccc1,composite z-score,[1],1.01
same,composite Z-score,[2],0.198 (inactive)
same,composite z-score,[3],0.471
same,composite z-score,[4],-0.0128
same,composite z-score,[5],0.615
same,composite z-score,[6],3.07
same,composite z-score,[7],0.557
same,composite z-score,[8],1.29
same,composite z-score,[9],-0.481
same,composite z-score,[10],1.16
CC[C@@H]1C=C(C(=O)O)[C@H](c2ccco2)N1S(=O)(=O)c1ccc(C)cc1,composite z-score,[1],-0.179
same,composite Z-score,[2],0.33 (inactive)
same,composite z-score,[3],-0.128
same,composite z-score,[4],-0.108
same,composite z-score,[5],0.689
same,composite z-score,[6],0.059
same,composite z-score,[7],0.591
same,composite z-score,[8],0.125
same,composite z-score,[9],0.209
same,composite z-score,[10],-1.29
CCCC[C@@H]1C[C@H]1[C@@H](NC(=O)c1ccco1)c1ccc(C(=O)OC)cc1,composite z-score,[1],0.623
same,composite Z-score,[2],0.224 (inactive)
same,composite z-score,[3],-0.0967
same,composite z-score,[4],-0.11
same,composite z-score,[5],0.39
same,composite z-score,[6],0.792
same,composite z-score,[7],0.187
same,composite z-score,[8],0.0166
same,composite z-score,[9],0.0374
same,composite z-score,[10],-0.112
C=CCNC(=O)[C@H]1[C@@H]2C(=O)O[C@@H](c3ccccc3)[C@@H](c3ccccc3)N2[C@@H](c2ccc(OCCO)cc2)[C@]12C(=O)N(C(=O)OCCOC)c1ccccc12,composite z-score,[1],0.262
same,composite Z-score,[2],0.108 (inactive)
same,composite z-score,[3],0.199
same,composite z-score,[4],-0.0964
same,composite z-score,[5],0.381
same,composite z-score,[6],1.99
same,composite z-score,[7],0.503
same,composite z-score,[8],1.3
same,composite z-score,[9],0.176
same,composite z-score,[10],1.14
N#Cc1ccc(NN2C(C(O)c3c(F)cccc3Cl)C=CC3C(=O)N(c4ccccc4)C(=O)C32)cc1 (stereo not given),composite z-score,[1],1.09
same,composite Z-score,[2],0.238 (inactive)
same,composite z-score,[3],-0.095
same,composite z-score,[4],0.0563
same,composite z-score,[5],0.396
same,composite z-score,[6],3.25
same,composite z-score,[7],1.55
same,composite z-score,[8],1.29
same,composite z-score,[9],-0.768
same,composite z-score,[10],1.13
O=C1c2ccccc2[C@](Cc2ccccc2I)(C(=O)NC2CC2)[C@H](c2ccc(CO)cc2)N1Cc1ccccc1,composite z-score,[1],-0.213
same,composite Z-score,[2],0.476 (inactive)
same,composite z-score,[3],-0.0055
same,composite z-score,[4],-0.0495
same,composite z-score,[5],0.711
same,composite z-score,[6],1.7
same,composite z-score,[7],0.478
same,composite z-score,[8],0.512
same,composite z-score,[9],-0.0374
same,composite z-score,[10],0.894
COC(=O)[C@@]1(Cc2ccc(F)cc2)[C@@H]2[C@@H](CC(=O)[C@H]2CC(=O)C(=O)N(C)C)CN1C(=O)c1ccccc1,composite z-score,[1],0.998
same,composite Z-score,[2],0.742 (inactive)
same,composite z-score,[3],0.245
same,composite z-score,[4],-0.041
same,composite z-score,[5],0.73
same,composite z-score,[6],2.84
same,composite z-score,[7],-0.171
same,composite z-score,[8],1.34
same,composite z-score,[9],-0.633
same,composite z-score,[10],1.1
O=C(c1ccccc1)N1Cc2ccccc2[C@@H]2OC(c3ccc(OCCCO)cc3)=N[C@]2(Cc2ccccc2)C1=O,composite z-score,[1],0.383
same,composite Z-score,[2],0.07 (inactive)
same,composite z-score,[3],0.225
same,composite z-score,[4],-0.18
same,composite z-score,[5],0.554
same,composite z-score,[6],1.38
same,composite z-score,[7],0.482
same,composite z-score,[8],1.31
same,composite z-score,[9],0.061
same,composite z-score,[10],1.13
O=C1NC(=O)C2C1C=CC(C(O)Cc1ccccc1)N2Nc1ccc(Cl)cc1Cl (stereo not given),composite z-score,[1],0.809
same,composite Z-score,[2],-0.082 (inactive)
same,composite z-score,[3],0.198
same,composite z-score,[4],-0.11
same,composite z-score,[5],0.803
same,composite z-score,[6],2.07
same,composite z-score,[7],-0.226
same,composite z-score,[8],-1.18
same,composite z-score,[9],-1.15
same,composite z-score,[10],-0.652
COc1cc(CO)cc(I)c1O[C@H]1C=C(C(=O)NCCO)C[C@@H](N(CCN2CCOCC2)C(=O)C2CCOC2)[C@@H]1O (stereo not given in full),composite z-score,[1],-1.02
same,composite Z-score,[2],0.0953 (inactive)
same,composite z-score,[3],0.189
same,composite z-score,[4],-0.0729
same,composite z-score,[5],0.0321
same,composite z-score,[6],-0.204
same,composite z-score,[7],0.459
same,composite z-score,[8],0.322
same,composite z-score,[9],0.486
same,composite z-score,[10],-0.169
COCCOC(=O)N1C(=O)[C@@]2(c3cc(C#CCCO)ccc31)[C@H](C(=O)N1CCc3cc(OC)c(OC)cc3C1)[C@H]1C(=O)O[C@H](c3ccccc3)[C@H](c3ccccc3)N1[C@@H]2c1ccc(O)cc1,composite z-score,[1],-0.335
same,composite Z-score,[2],0.566 (inactive)
same,composite z-score,[3],0.0893
same,composite z-score,[4],-0.0846
same,composite z-score,[5],0.471
same,composite z-score,[6],2.33
same,composite z-score,[7],0.255
same,composite z-score,[8],1.29
same,composite z-score,[9],0.425
same,composite z-score,[10],1.04
COCCOC(=O)N1C(=O)[C@@]2(c3cc(C#CC4=CCCCC4)ccc31)[C@H](C(N)=O)[C@H]1C(=O)O[C@H](c3ccccc3)[C@H](c3ccccc3)N1[C@@H]2c1ccc(OCCO)cc1,composite z-score,[1],0.588
same,composite Z-score,[2],0.362 (inactive)
same,composite z-score,[3],-0.315
same,composite z-score,[4],-0.259
same,composite z-score,[5],0.348
same,composite z-score,[6],0.763
same,composite z-score,[7],0.481
same,composite z-score,[8],1.3
same,composite z-score,[9],0.0151
same,composite z-score,[10],0.459
CCOC(=O)[C@H]1C/C=C/C[C@H](C(=O)OCC)C(=O)O[C@H]2[C@@H](OC)O[C@H](CO)[C@@H](OC(=O)Nc3cccc(F)c3)[C@@H]2OC1=O,composite z-score,[1],0.407
same,composite Z-score,[2],0.46 (inactive)
same,composite z-score,[3],1.06
same,composite z-score,[4],0.0593
same,composite z-score,[5],0.66
same,composite z-score,[6],1.86
same,composite z-score,[7],0.903
same,composite z-score,[8],1.19
same,composite z-score,[9],0.306
same,composite z-score,[10],0.189
C=CCOC(=O)[C@H]1[C@@H]2C(=O)O[C@@H](c3ccccc3)[C@@H](c3ccccc3)N2[C@@H](c2ccc(OCCOC(=O)[C@@H]3C[C@@H]4C(=O)N[C@@H](CCCCN(C)C)C(=O)N4[C@@H]3c3ccc(O)cc3)cc2)[C@]12C(=O)Nc1ccc(I)cc12,composite z-score,[1],-0.342
same,composite Z-score,[2],0.711 (inactive)
same,composite z-score,[3],-0.0111
same,composite z-score,[4],-0.18
same,composite z-score,[5],0.574
same,composite z-score,[6],1.66
same,composite z-score,[7],0.278
same,composite z-score,[8],1.3
same,composite z-score,[9],1.24
same,composite z-score,[10],1.15
